Shn3 inh set2 – reduces Shn3 3'UTR luciferase signal in osteoblasts; Clone20 osteoblast Shn3 3'UTR firefly luciferase, 24 h; inhibition, % at 12.5 µM; 360,000 tested, 0.52% active;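 active = mean inhibition of at least 75% with every replicate also reaching 75%; inconclusive = mean inhibition at least 75% but some replicate below; inactive = mean inhibition below 75%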
TROY signal inh – blocks TROY-dependent signaling in reporter cells | Q293 LMP1-TROYcd NF-kB luciferase reporter, 4 h | inhibition, % at 10 µM | 360,000 tested, 0.98% active | AID 1347056;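 active = compounds whose plate-normalised and pattern-corrected inhibition of the luciferase reporter signal at the single screening dose is 50% or more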
Peg3 prom inh – Peg3 promoter activity inhibition | HeLa PEG-Prom luciferase reporter, luminescence, overnight | inhibition, % at 20 µM | 360,000 tested, 1.7% active;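 active = inhibition of at least 50% at 20 µM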
LMP1 NFkB inh – inhibitors of Epstein-Barr LMP1-induced NF-kappaB reporter | LMP1-induced NF-kappaB luciferase reporter cells, luminescence | inhibition, % at 12.5 µM | 350,000 tested, 0.69% active; in the data active = inhibition above about 41%; inconclusive = no clear call, values can overlap the other calls
TWEAK Fn14 block – inhibitors of TWEAK-Fn14 interaction signaling. TWEAK-stimulated Fn14 reporter cells, luciferase luminescence, 8 h. inhibition, % at 10 µM. 360,000 tested, 2% active; in the data active = inhibition above about 50%
TRPM1 prom inh – inhibitors of MITF-driven TRPM1 promoter in melanoma cells. SK-MEL-5 TRPM1 promoter luciferase, 24 h. inhibition, % at 12.5 µM. 330,000 tested, 0.83% active;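 active = mean inhibition across replicates of 60% or more, whatever share of single replicates reaches that level; inconclusive = some that reach 60%, reason not given; inactive = mean inhibition across replicates below 60%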
Each line names hits and unclear results; the compound was inactive in the other large screens. An excerpt weighted towards active compounds, which were near 4.1% of everything screened.

CCC(=O)N1CCN(c2ccc(Cl)cc2NC(=O)c2ccc([N+](=O)[O-])o2)CC1	TRPM1 prom inh 67
Cn1c(=O)c([N+](=O)[O-])c(-n2ccnc2)c2ccccc21	Peg3 prom inh 55, TRPM1 prom inh 89
COc1ccccc1CN1CC(C(=O)N(C)CCc2ccccn2)CCC1=O (centres undefined)	none (no result: TRPM1 prom inh)
COC(=O)C1CCN(c2cc(=O)n(C3CCCCC3)c(=O)[nH]2)CC1	TWEAK Fn14 block 94.8 (no result: TROY signal inh)
Cc1cc(=O)[nH]c(N/N=C/c2ccco2)n1	none
COc1cc(/C=C(/C#N)c2nc3ccccc3[nH]2)ccc1OCc1ccc(C(=O)O)o1	none
C[C@H](CO)N1C[C@H](C)[C@@H](CN(C)S(=O)(=O)c2ccccc2)Oc2ccc(NC(=O)CCC(F)(F)F)cc2C1=O	none
CCn1c2ccccc2c2cc(/C=C(/C#N)C(N)=S)ccc21	LMP1 NFkB inh 85
COc1ccc(NC(=O)N(C)C[C@H]2Oc3c(NC(=O)C4CC4)cccc3C(=O)N([C@H](C)CO)C[C@@H]2C)cc1	none
CCc1c(C)nc2cc(-c3ccc(OC)c(OC)c3)nn2c1NCC1CC1	Shn3 inh set2 93, LMP1 NFkB inh 80
CCOc1ccc(Nc2nc3ccccc3n3cnnc23)cc1	TWEAK Fn14 block 87
C/C(=N/NC(=O)CNC(=O)C1COc2ccccc2O1)c1cccc(O)c1 (centres undefined)	none
O=C(NN1CCOCC1)c1ccccc1Br	none
Cn1c(Sc2ccc(Br)cc2)c(C=O)c2ccccc21	TWEAK Fn14 block 55 (no result: TROY signal inh)
C1CCN(CC2CCCCN2)CC1 (centres undefined)	none
CCCCn1nc(C(=O)N(C)C2CCCCC2)c2ccccc2c1=O	none
Cc1ccc(-c2nc(N3CCN(C)CC3)c3ccccc3n2)cc1	none
Nc1ccc(-c2cnc(-c3ccc(N)cc3)nc2)cc1	TWEAK Fn14 block 67
O=C1NC[C@H](c2ccccc2)OC(=O)[C@@H](Cc2ccc(F)cc2)CC/C=C/C[C@H]1CC(=O)N(CCO)Cc1ccccc1	Peg3 prom inh 59.3
CC(=O)c1c(C)oc2ccc(N(C(C)=O)S(=O)(=O)c3ccc(Br)cc3)cc12	none
CCCSc1ccc([C@@H]2[C@@H]3C(=O)N(C)C(=O)[C@@H]3[C@]3(C(=O)OC)CCCCN23)cc1OC	none
COc1ccc2c(-c3cc4ccc(OCc5ccc(F)cc5)cc4oc3=O)cc(=O)oc2c1	Peg3 prom inh 76
CCOC(=O)N1CCN(C2=C(NS(=O)(=O)c3ccccc3)C(=O)c3ccccc3C2=O)CC1	none
Cc1ccc(NC(=O)CN2C(=O)NC(Cc3ccccc3)C2=O)cc1 (centres undefined)	none
CC1CCN(c2ncnc3c2cnn3Cc2ccc(Cl)cc2)CC1	none
COc1cc2c(cc1OC)C(c1ccc(Cl)cc1)=NCC2	none
O=C(N/N=C/c1cccnc1)c1ccccc1	none
COc1ccccc1-c1cc2nc(NCCc3ccc(S(N)(=O)=O)cc3)ccn2n1	none (no result: LMP1 NFkB inh, TRPM1 prom inh)
Cc1cccc(C)c1NC(=O)CSc1nc(C)c(CC(=O)c2ccc(Br)cc2)c(C)c1C#N	Peg3 prom inh 60
COc1ccc(C(=O)/C=C/Nc2cc(C)ccn2)cc1	TWEAK Fn14 block 74.8
S=c1sc2c(N3CCN(Cc4ccccc4)CC3)ncnc2n1-c1ccccc1	TROY signal inh 56, TWEAK Fn14 block 58
C=CC(=O)Nc1cccc(N(C)c2ccnc(Nc3ccc(N4CCN(C)CC4)cc3)n2)c1	LMP1 NFkB inh 44.2
Cc1c2ccccc2nc2ccccc12	none
C#CCN(C[C@@H]1[C@@H](OC(=O)NCC2CCCCC2)[C@@H](OC(=O)NCC2CCCCC2)Cn2c(=O)ccc(=O)n21)S(=O)(=O)c1ccc(C)cc1	Shn3 inh set2 99, TROY signal inh 74, Peg3 prom inh 106, LMP1 NFkB inh 90, TWEAK Fn14 block 107 (no result: TRPM1 prom inh)
Cc1ccc(Nc2nc(CSc3nnnn3-c3ccccc3)cs2)cc1	TWEAK Fn14 block 58
Cc1ccc2c(c1)c(CC(=O)Nc1ccc(F)cc1)c(C(=O)O)n2C	TWEAK Fn14 block 106
CCc1ccc([C@@H]2CC=C(C(=O)O)[C@H](c3ccc(C(C)(C)C)cc3)N2S(=O)(=O)c2ccc(C)cc2)cc1	TROY signal inh 84, TWEAK Fn14 block 84
Nc1c(N(CCC2=CCCCC2)C(=O)Cc2ccc(F)cc2)c(=O)[nH]c(=O)n1Cc1ccccc1	none
Cc1cc(C(F)(F)F)c2c(C)nn(-c3ccccc3)c2n1	none
CCN1CCN(C(=S)c2ccc(-c3ccccc3)cc2)CC1	TWEAK Fn14 block 69
O=C(Cn1c(=O)oc2cc(S(=O)(=O)N3CCCCC3)ccc21)N1CCCCC1	none
O=C(O)c1cn2c3c(ccc(Cl)c3c1=O)OCC2	LMP1 NFkB inh 51
CCCCc1c(-c2ccccc2OC)ncn1CCc1ccccc1OC	TROY signal inh 55 (no result: Shn3 inh set2, Peg3 prom inh, LMP1 NFkB inh, TRPM1 prom inh)
Cc1nn(-c2ccccc2)c2nc(C(Cl)(Cl)Cl)[nH]c(=O)c12	TROY signal inh 51
O=C1N[C@@H](Cc2c[nH]c3ccccc23)COC(=O)[C@@H](Cc2ccc(F)cc2)CC/C=C/C[C@@H]1CC(=O)N(CCO)Cc1ccccc1	TWEAK Fn14 block 54.8
COC(=O)c1cc(C(=O)OC)n(Cc2ccc(F)cc2)c1C	none
CCN1CCc2c(C#N)c(N3CCOCC3)nc(NCCO)c2C1	none
Cc1ccc(-n2cc(CNCCc3cscn3)c(-c3ccc(F)cc3)n2)cc1	none
O=C(Cc1ccc(Cl)cc1)OCc1nnc(-c2ccccc2)o1	none
CC(=O)OCn1ncc(N2CCOCC2)c(Br)c1=O	none
COc1ccc(C(=O)O/N=C(\N)Cc2ccc(Cl)c(Cl)c2)cc1OC	Peg3 prom inh 104, TWEAK Fn14 block 92
COc1cc([N+](=O)[O-])ccc1NC(=O)CC1SC(=Nc2ccc(F)cc2)N(CCC2=CCCCC2)C1=O (centres undefined)	TWEAK Fn14 block 60
COc1cccc(/C=N\NC(=O)c2ccc(Cn3cc(Br)c([N+](=O)[O-])n3)o2)c1O	Shn3 inh set2 89.1
Cc1ccc(S(=O)(=O)N(C)C)cc1NC(=O)c1cc(-c2ccncc2)nc2ccccc12	Peg3 prom inh 52
COc1ccc2nc(N=Nc3ccc(O)c4ccccc34)sc2c1	Shn3 inh set2 inconclusive, TRPM1 prom inh 74.9
Cc1cc(N2CCN(C)CC2)ccc1NC(=O)c1cccc(S(=O)(=O)N2CCc3ccccc3C2)c1	Peg3 prom inh 109
